From PubChem BioAssay AID504834 (National Center for Advancing Translational Sciences (NCATS), 2011)
Out of some 320,000 compounds screened, about 22,000 (6.9%) were called active. Not shown: some 27% with an inconclusive outcome. The sample holds actives, similar compounds and a random draw of the others, so the mix is not that of the screen. The call rests on the fitted dose curve; in most records, active means well fitted inhibition curve with a large enough effect; inconclusive means small, poorly fitted or top-dose-only effect, or another doubt; inactive means no such curve, though single readings can be large or run the other way.

assay: Primary qHTS for delayed death inhibitors of the malarial parasite plastid, 96 hour incubation; details: P. falciparum luciferase reporter growth; series mostly up to 28.7 µM; activity change, negative = inhibition: at the top concentration
Excerpt: The goal of this screen is to discover new antimalarial compounds that act by inhibiting the development of the apicoplast in the malarial parasite Plasmodium falciparum. The biochemical processes that make this organelle essential for erythrocytic stage parasites are not well understood. However, antibiotics such as azithromycin and tetracycline, which target the apicoplast translational machinery, have a potent antimalarial effect.
We have developed a cell-based assay that measures parasite growth based on the expression of an integrated copy of a firefly luciferase reporter. To detect small molecules that cause this "delayed death" phenotype, erythrocytes infected with the luciferase-expressing parasites were incubated with compounds for either one or two generations, corresponding to 48 and 96 hours, respectively. Compounds that inhibit parasite growth in the second generation, but not the first, should be enriched in antimalarials that target the apicoplast. Growth inhibition is detected by a decrease in luciferase activity.
Assay Provider: David Fidock and Eric Ekland, Columbia University
Keywords: NIH Roadmap, MLPCN, MLI, MLSMR, qHTS, NCGC, qHTS, malaria, luciferase, viability
Four microliters of infected erythrocytes (2% hematocrit, 0.05% parasitemia final concentration) in culture medium were dispensed and the plates incubated for 96 hours at 37 C in 5% CO2. Two microliters of luciferase detection reagent was added and luminescence was detected by a ViewLux (PerkinElmer) reader.
On the % scale 0 is the no-effect control and ±100 the full control effect; potency means the concentration at half of the fitted maximal effect.

Row | Compound | activity change, negative = inhibition | Potency
1 | CCn1cc(/C=C(\NC(=O)c2cc(OC)c(OC)c(OC)c2)C(=O)N2CCN(C)CC2)c2ccccc21 | 18.6% (inactive) | 
2 | COc1ccccc1CNS(=O)(=O)c1c(C)[nH]c(C)c1C(=O)N1CCCCC1 | 12.7% (inactive) | 
3 | O=C(OCCN1C(=O)c2ccccc2C1=O)Oc1ccccc1 | -2.14% (inactive) | 
4 | O=c1[nH][nH]c(=O)c2cc(N3CCCC3)ccc12 |  | 9.28 µM (active)
5 | S=C(NCCC1=CCCCC1)Nc1ccccc1 |  | 0.586 µM (active)
6 | C=CCNc1ncnc2ccc(Br)cc12 | -11.7% (inactive) | 
7 | CC1CCN(C(=O)Cn2nnnc2CN2CCOCC2)CC1 | 7.62% (inactive) | 
8 | CCCCn1c(N)c(N(CCOC)C(=O)COc2c(C)cccc2C)c(=O)[nH]c1=O | -1.63% (inactive) | 
9 | O=c1c(-c2ccccc2)coc2c(CN3CCOCC3)c(O)ccc12 | 17.4% (inactive) | 
10 | C#Cc1ccc([C@@H]2C=C(C(=O)O)O[C@H](OCCCCO)C2)cc1 | 60.2% (inactive) | 
11 | Cc1ccc(OCCCC(=O)Nc2ccc3c(c2)OCCO3)cc1 | 37.2% (inactive) | 
12 | COc1ccc(S(=O)(=O)NCCOc2ccccc2)cc1F | 14.1% (inactive) | 
13 | O=C(Nc1ccc(N2CCCC2=O)cc1)c1cncc(Br)c1 | 1.63% (inactive) | 
14 | CCn1cc(CN2CCC(C(=O)Nc3cccc(-c4cccc(Cl)c4)c3)CC2)cn1 | 26.2% (inactive) | 
15 | CC(=O)NC(CC(=O)Nc1nc(-c2ccccc2)c(C(C)=O)s1)c1ccccc1 (stereo not given) | 3.68% (inactive) | 
16 | CCNC(=O)c1cnn(-c2ccccc2)c1-c1ccccc1 | -20% (inactive) | 
17 | Cc1cc(S(=O)(=O)N2CCOCC2)ccc1OCC(=O)N1CCOCC1 | 9.58% (inactive) | 
18 | c1ccc(-c2cc(-c3nnc4sc(-c5ccccn5)nn34)[nH]n2)cc1 | -6.88% (inactive) | 
19 | COc1ccc(NC(=O)CSc2nnc(Cc3ccccc3)c(=O)n2N)cc1 | -0.315% (inactive) | 
20 | CCN(C(=O)COC(=O)C1CCN(S(=O)(=O)c2ccc(C)c(C)c2)CC1)C1CCS(=O)(=O)C1 (stereo not given) | -1.93% (inactive) | 
21 | C=CCNc1nc(N)c([N+](=O)[O-])c(NC2CCCCC2)n1 |  | 10.4 µM (active)
22 | COc1ccc(CCNC(=O)c2ccco2)cc1 |  | 7.38 µM (active)
23 | CCOCc1nnc(NC(=O)CCS(=O)(=O)Cc2ccccc2)s1 | 8.85% (inactive) | 
24 | COc1ccc(-c2nn(-c3ccccc3)cc2/C=C2/SC(=S)N(CCCC(=O)O)C2=O)c(C)c1 | 0% (inactive) | 

Row | Compound | activity change, negative = inhibition | Potency
25 | O=C(N/N=C/c1ccc2c(c1)OCO2)c1ccc(Cn2cc([N+](=O)[O-])cn2)o1 | -6.78% (inactive) | 
26 | O=C(O)CCCC(=O)N1N=C(c2ccco2)CC1c1ccco1 (stereo not given) | -25.2% (inactive) | 
27 | COc1cc(NC(=O)CSC(=S)N2CCCC2)c(OC)cc1Cl | -1.62% (inactive) | 
28 | OCC[C@H]1C[C@H](O)[C@@H](O)[C@]2(CCc3ccccc3O2)O1 | 0% (inactive) | 
29 | CCCOc1ccc(NC(=O)CC2C(=O)N(C)C(=S)N2Cc2ccc3c(c2)OCO3)cc1 (stereo not given) |  | 0.329 µM (active)
30 | Cc1cccc(C(=O)N2CCCC(Nc3ccc(C(C)C)cc3)C2)n1 (stereo not given) | 25.2% (inactive) | 
31 | CC1CCCCC1NC(=O)COC(=O)Cc1ccc(Cl)cc1 (stereo not given) | 7.06% (inactive) | 
32 | O=C(/C=C/c1ccc(Cl)cc1)NCCCn1ccnc1 | -24.8% (inactive) | 
33 | CC(=O)Nc1cccc(NC(=O)c2ccc3c(c2)CCN3S(C)(=O)=O)c1 | -3.65% (inactive) | 
34 | COc1cccc(C(=O)n2ccc(-c3cccs3)n2)c1 | 0% (inactive) | 
35 | CN(C)S(=O)(=O)c1ccc(N/C=C(\[N+](=O)[O-])S(=O)(=O)c2ccccc2)cc1 | 49.1% (inactive) | 
36 | C=CCn1c(SCC(=O)NCCCO)nc2sc3c(c2c1=O)CCC3 | 44.6% (inactive) | 
37 | COc1ccc(NC(=O)CN(C)C(=O)CNC(=O)C2CCCCC2)cc1 | 1.78% (inactive) | 
38 | COc1ccc(-n2nnnc2SCC(=O)Nc2ccccc2)cc1 | 5.45% (inactive) | 
39 | COc1cccc(N(CC(=O)N2CCc3ccccc3C2)S(C)(=O)=O)c1 | -3.71% (inactive) | 
40 | O=C(NCC#CCSc1nnc(-c2cccc3ccccc23)o1)c1cccs1 | -16.4% (inactive) | 
41 | CSC1=N/C(=C\c2ccc3c(c2)OCO3)C(=O)S1 | -18.9% (inactive) | 
42 | CCCNC(=O)c1ccc(N2CCC3(CC2)CC(c2cccc(Br)c2)=NO3)c(NC(=O)c2ccco2)c1 |  | 0.37 µM (active)
43 | CCc1noc(C)c1C(=O)NNC(=O)c1ccc(F)cc1 | 12.7% (inactive) | 
44 | CCN(CC)c1ccc(S(=O)(=O)N2CCCCC2)cc1NC(=O)C1=COCCO1 |  | 10.4 µM (active)
45 | COc1cc(OC)nc(NC(=O)CCl)n1 | 4.17% (inactive) | 
46 | COc1cccc(N2C(=O)CC(N3CCN(S(=O)(=O)c4ccccc4)CC3)C2=O)c1 (stereo not given) | -19.2% (inactive) | 
47 | O=C(Nc1ccccc1C(=O)N1CCOCC1)c1ccc(Cl)cc1 |  | 13.1 µM (active)
48 | CSc1ccc(-c2c(C#N)c(N)nc3c2c(C)nn3-c2ccccc2)cc1 |  | 2.08 µM (active)

Row | Compound | activity change, negative = inhibition | Potency
49 | CCCn1nnnc1NCc1ccc(CC)cc1 | -6.67% (inactive) | 
50 | Cc1ccc(SCCC(=O)NCc2ccccn2)cc1 | -27.1% (inactive) | 
51 | Cc1nc2cc3c(cc2s1)OCO3 | 36.3% (inactive) | 
52 | COc1ccc(NC(=O)CN(C)CC(=O)Nc2cccc(C(F)(F)F)c2)cc1 | -20.6% (inactive) | 
53 | O=C(CN1CCN(C2CCS(=O)(=O)C2)CC1)N1N=C(c2ccc(Cl)cc2)CC1c1ccco1 (stereo not given) | 70.1% (inactive) | 
54 | CN(C)c1ccc(Nc2c3c4c(cccc4n(C)c2=O)C(=O)c2ccccc2-3)cc1 |  | 5.22 µM (active)
55 | O=C(CSc1nccc(=O)[nH]1)Nc1ccc(N2CCOCC2)c(Cl)c1 | -26.5% (inactive) | 
56 | Cc1cccc(NC(=O)c2ccc3c(=O)n(CC4CCCO4)c(=S)[nH]c3c2)c1 (stereo not given) | 2.86% (inactive) | 
57 | CC(Cc1ccccc1)NCCC(c1ccccc1)c1ccccc1 (stereo not given) |  | 14.7 µM (active)
58 | CCCC1C(=O)N2C(N(C)C)=Nc3ccc(C)cc3N2C1=O (stereo not given) | 12.4% (inactive) | 
59 | O=C(c1cccnc1NCc1ccccc1)N1CCOCC1 | -5.66% (inactive) | 
60 | Fc1ccc(/C=N/Nc2nc(-c3cccnc3)nc3ccccc23)cc1 | 0% (inactive) | 
61 | Cc1ccc(C(=O)Nc2ccn(C)n2)cc1 | 33.8% (inactive) | 
62 | CN1CCC(=O)N([C@H](CO)Cc2ccccc2)CC1 | 19.6% (inactive) | 
63 | Cc1ccc(NC(=O)CSc2nc(CSc3ccc(C)cc3)cc(=O)[nH]2)cc1 | -16.4% (inactive) | 
64 | COc1ccc(C2=NS(=O)(=O)N(C)C(C(=O)NC(C)c3ccccc3)=C2)cc1 (stereo not given) | 24.1% (inactive) | 
65 | Cn1cc(/C=C/C(=O)N2CCCC(C(=O)c3ccc(C(F)(F)F)cc3)C2)cn1 (stereo not given) |  | 10.4 µM (active)
66 | CCN1C(=O)[C@@H]2[C@@H](c3ccc(-c4cccc(Cl)c4)cc3)N3CCC[C@@]3(C(=O)OC)[C@@H]2C1=O |  | 8.28 µM (active)
67 | Oc1cc2c(cc1CN1CCN(c3ccccc3)CC1)OCO2 | 1.62% (inactive) | 
68 | COc1ccc(CCNC(=O)Cn2c(=O)n(CC3CCCO3)c(=O)c3ccccc32)cc1OC (stereo not given) | -9.63% (inactive) | 
69 | CCOCCCNc1c(CC)c(C)c(C#N)c2nc3ccccc3n12 | -16.7% (inactive) | 
70 | Cc1csc(NC(=O)C2CCN(S(=O)(=O)c3ccccc3)CC2)n1 | -10.6% (inactive) | 
